# Reference: PubChem BioAssay (NCATS)
# Records with an inconclusive call do not appear. The list shows a part of the results. Activity calls are given as the source filed them. Calls come from the whole dose curve; as a rule, active = well fitted curve in the direction sought with a large enough effect; inconclusive = small, poorly fitted or top-dose-only effect, or another doubt; inactive = no such curve, though single readings can be large; an effect the other way counts as inactive or inconclusive.
# Columns and labels:
# [1] = tested on: Zika virus NS2B-NS3 protease (linked); assay: 384 well plate NINDS AMC confirmatory qHTS for Zika virus inhibitors (AID 1347163); conditions: Recombinant NS2B-NS3 protease, Ac-VKTGKR-AMC fluorescence; series mostly up to 1 mM; note: potency is the fitted concentration of half-maximal effect; nearly all actives have a fitted effect of over 50% in size
# Procedure, shortened: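 Fluorescence at 355/460 nm was read after 25 minutes of cleavage of 30 microM Ac-VKTGKR-AMC at room temperature, in the dark. Before substrate addition, compounds (up to 1 mM final) sat ~15 minutes with 5, 30 or 60 nM linked protease. Signals were normalized to no-enzyme and no-inhibitor wells.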
# [2] = tested on: Zika virus NS2B-NS3 protease (linked construct); assay: 384 well plate NINDS Rhodamine confirmatory qHTS for Zika virus inhibitors (AID 1347164); conditions: rhodamine-110 peptide substrate fluorescence; series mostly up to 1 mM; note: top concentration of the series differs between compounds; nearly all actives have a fitted effect of over 65% in size
# Procedure, shortened: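 Cleavage of Ac-LKRR-Rhodamine 110 (10 microM final) by linked protease (final 5, 30 or 60 nM) was followed as fluorescence at 485/538 nm after 25 min, room temperature, dark. Compounds preincubated ~15 min.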
# [3] = Tertiary RLuc qRT-PCR qHTS assay for Zika virus inhibitors (AID 1347169); conditions: infected Vero cells, reporter luminescence, 48-72 h; series mostly up to 1.74 µM; note: top concentration of the series differs between compounds; nearly all actives have a fitted effect of over 55% in size
# Procedure, shortened: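 Inhibition of ZIKV-RLuc replication in Vero cells, read as Renilla luminescence 1-1.5 hrs after live-cell substrate addition, following 48-72 hrs infection at MOI 1-2 in presence of compound.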
# [4] = target: Tyrosyl-DNA phosphodiesterase 1 (Homo sapiens) (UniProt Q9NUW8); assay: Confirmation Assay for Inhibitors of Tyrosyl-DNA Phosphodiesterase (TDP1) (AID 489007); conditions: recombinant human TDP1 enzymatic activity, dose-response; note: potency is the fitted concentration of half-maximal effect; nearly all actives have a fitted effect of over 40% in size
# Tyrosyl-DNA phosphodiesterase 1 (Homo sapiens), sequence (Q9NUW8 whole entry, looked up): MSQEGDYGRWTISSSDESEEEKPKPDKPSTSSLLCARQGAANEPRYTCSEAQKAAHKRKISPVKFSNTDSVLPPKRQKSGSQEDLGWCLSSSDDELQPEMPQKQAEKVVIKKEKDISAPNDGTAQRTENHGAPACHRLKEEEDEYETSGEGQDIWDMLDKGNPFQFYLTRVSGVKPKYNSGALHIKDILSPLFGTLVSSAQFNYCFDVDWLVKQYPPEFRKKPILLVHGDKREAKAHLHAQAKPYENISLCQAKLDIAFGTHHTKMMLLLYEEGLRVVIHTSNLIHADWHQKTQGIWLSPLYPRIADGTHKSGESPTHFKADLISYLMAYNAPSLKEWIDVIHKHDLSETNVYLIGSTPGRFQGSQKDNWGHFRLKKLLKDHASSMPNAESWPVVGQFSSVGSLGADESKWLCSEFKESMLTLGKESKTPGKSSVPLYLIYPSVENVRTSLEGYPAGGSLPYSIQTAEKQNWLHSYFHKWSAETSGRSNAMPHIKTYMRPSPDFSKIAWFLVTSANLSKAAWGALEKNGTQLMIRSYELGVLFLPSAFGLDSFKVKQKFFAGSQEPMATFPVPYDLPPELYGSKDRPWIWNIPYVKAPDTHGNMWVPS
# Procedure, shortened: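 Compounds are preincubated 15 min at room temperature with 1 nM recombinant human Tdp1. The reaction starts on adding 15 nM FITC-phosphotyrosine DNA substrate, runs 5 min, and is detected by AlphaScreen beads after 10 min.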
# [5] = target: Vitamin D3 receptor (Homo sapiens) (UniProt P11473); assay: qHTS for Inhibitors of the vitamin D receptor (VDR): Hit Validation in Primary Screen (AID 602199); conditions: VDR-coactivator inhibition assay, qHTS confirmation; note: potency is the fitted concentration of half-maximal effect
# Vitamin D3 receptor (Homo sapiens), sequence (P11473 whole entry, looked up): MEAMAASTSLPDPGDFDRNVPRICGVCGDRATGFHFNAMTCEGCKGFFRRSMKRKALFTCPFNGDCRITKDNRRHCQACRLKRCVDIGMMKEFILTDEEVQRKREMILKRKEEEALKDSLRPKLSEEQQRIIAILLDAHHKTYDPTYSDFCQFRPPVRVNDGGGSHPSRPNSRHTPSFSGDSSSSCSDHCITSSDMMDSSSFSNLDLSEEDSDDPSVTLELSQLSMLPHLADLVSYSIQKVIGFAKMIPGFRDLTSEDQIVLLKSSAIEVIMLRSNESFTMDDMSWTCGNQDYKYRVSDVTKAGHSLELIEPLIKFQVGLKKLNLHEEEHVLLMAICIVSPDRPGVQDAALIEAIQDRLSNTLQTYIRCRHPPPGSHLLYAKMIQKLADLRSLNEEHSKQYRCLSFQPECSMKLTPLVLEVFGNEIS
# From the text: The vitamin D receptor (VDR) is a ligand-activated transcription factor and is partially responsible for the regulation of the endocrine system. This includes the transcriptional regulation of genes involved in the production of the parathyroid hormone (PTH) and the regulation of the blood calcium level. High levels of PHT can cause hypercalcemia in the case of primary and tertiary hyperparathyroidism. The VDR-mediated gene regulation, activated by its ligand 1,25-dihydroxyvitamin D3 (1,25-(OH)2D3), is governed by the recruitment of coactivators. Our hypothesis is that small molecules, with the ability to inhibit the interaction between VDR and certain coactivators, are able to selectively modulate VDR-mediated transcription. […]
# In a collaboration between the University of Wisconsin, Milwaukee and the NIH Chemical Genomics Center (NCGC) a HTS-compatible enzymatic assay was developed. The assay uses fluorescence polarization as its read-out to measure the inhibition between VDR and coregulator peptide SRC2-3 exerted by small molecules. […]
# Four microliter of either 800nM VDR, 5uM LG19078, and […]nM SRC2-3 Alexa 647 (all final concentrations) in columns 1, 2, and 5 to 48 or […]nM SRC2-3 Alexa 647 in columns 3 and 4 are dispensed into black medium-binding solid bottom Greiner plates. […] It is then read on the Envision for a fluorescent polarization read-out (Ex 620 nm/Em 688 nm)
Structure (SMILES),Potency [1],Potency [2],Potency [3],Potency [4],Potency [5]
Nc1c(S(=O)(=O)O)cc(Nc2ccc(Nc3nc(Cl)nc(Nc4ccc(S(=O)(=O)O)cc4)n3)c(S(=O)(=O)O)c2)c2c1C(=O)c1ccccc1C2=O,10 µM (active),inactive,inactive,,
CCOC(=O)C1=NO[C@@]2(C=C(Br)C(=O)[C@H]3O[C@H]32)C1,,,,11.2 µM (active),12.6 µM (active)
